WRN helicase inh: WRN helicase (human) inhibition | WRN helicase unwinding, fluorescent forked duplex, kinetic | Potency, µM (top dose mostly 114 µM), without a hit: at the highest dose activity change, negative = inhibition, hits mostly inhibitors | 360,000 tested, 0.46% active | Q14191; note: % is set by controls: 0 for no effect and ±100 for the full control effect; nearly all actives have a fitted effect of over 55% in size
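WRN at 20 nM final preincubated with compound 15 min at room temperature; reaction started with 100 nM fluorophore/quencher forked duplex oligonucleotide and 2 mM ATP final. Unwinding followed kinetically by red fluorescence (ex 525, em 598 nm).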
FEN1 inhibitor: human FEN1 inhibition | 390,000 tested, 0.35% active | Recombinant FEN1 flap cleavage, fluorescence, 15 min | Potency, µM (top dose mostly 114 µM), for inactives: top-dose activity change, negative = inhibition, hits mostly inhibitors | AID 588795 | P39748; note: % is set by controls: 0 for no effect and ±100 for the full control effect; nearly all actives have a fitted effect of over 65% in size
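In this screen, 50 nM flap DNA substrate was added to 10 nM FEN1 pretreated with compound for 15 min at room temperature; cleavage was followed with reads at 0 and 15 min, and Hill fitting gave concentration–response parameters.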
Pol beta inh: inhibitors of human DNA polymerase beta; Potency, µM (doses to about 114 µM), for the others: top-dose activity change, negative = inhibition, hits mostly inhibitors; 340,000 tested, 1.3% active; P06746; AID 485314; Pol beta primer extension/strand displacement, fluorescence kinetic; note: % is set by controls: 0 for no effect and ±100 for the full control effect
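Values derive from four-parameter Hill fits of normalized kinetic data: reads at 0 and 10 min following addition of 50 nM substrate to 10 nM Pol beta preincubated 15 min with compound.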
POLK inh: blocks human DNA polymerase kappa activity | Q9UBT6 | purified Pol kappa, fluorescent DNA synthesis assay, 10 min | Potency, µM (series often up to 107 µM), inactives show top-dose activity, negative = inhibition, hits mostly inhibitors | 400,000 tested, 0.53% active | AID 588579; note: % is set by controls: 0 for no effect and ±100 for the full control effect
Target sequence (Q9UBT6 whole entry, looked up): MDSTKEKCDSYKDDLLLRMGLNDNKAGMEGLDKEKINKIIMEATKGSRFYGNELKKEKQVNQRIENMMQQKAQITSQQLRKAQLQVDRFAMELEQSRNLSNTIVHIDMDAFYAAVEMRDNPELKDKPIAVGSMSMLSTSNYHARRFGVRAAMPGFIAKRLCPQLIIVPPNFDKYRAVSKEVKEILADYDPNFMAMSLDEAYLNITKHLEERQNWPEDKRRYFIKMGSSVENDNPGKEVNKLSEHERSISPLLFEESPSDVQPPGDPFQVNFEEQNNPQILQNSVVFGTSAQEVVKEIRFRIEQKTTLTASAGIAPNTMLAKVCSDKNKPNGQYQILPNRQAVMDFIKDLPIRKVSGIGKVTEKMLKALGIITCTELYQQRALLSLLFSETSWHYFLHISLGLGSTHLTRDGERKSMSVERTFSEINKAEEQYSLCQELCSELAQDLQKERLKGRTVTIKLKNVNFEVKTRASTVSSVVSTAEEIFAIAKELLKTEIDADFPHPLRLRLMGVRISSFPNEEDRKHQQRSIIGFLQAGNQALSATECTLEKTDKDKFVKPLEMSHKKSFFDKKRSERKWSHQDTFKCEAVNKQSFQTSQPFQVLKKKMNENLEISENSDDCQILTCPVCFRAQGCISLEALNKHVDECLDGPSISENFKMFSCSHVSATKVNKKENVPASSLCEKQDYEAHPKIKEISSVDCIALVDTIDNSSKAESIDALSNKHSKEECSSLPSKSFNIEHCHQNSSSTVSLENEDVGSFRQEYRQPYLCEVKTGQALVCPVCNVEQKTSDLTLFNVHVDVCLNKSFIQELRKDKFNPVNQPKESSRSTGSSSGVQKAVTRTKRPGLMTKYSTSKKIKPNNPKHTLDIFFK
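Activity was followed as the change in fluorescence between reads at 0 and 10 min after starting the reaction with 50 nM substrate. Beforehand, 10 nM polymerase had been preincubated with compound for 15 min at room temperature.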
POLH inh: blocks human DNA polymerase eta activity; recombinant Pol eta, fluorescent DNA replication assay; Potency, µM (top dose mostly 114 µM), for the others: at the highest dose activity change, negative = inhibition, actives largely listed as inhibitors; 390,000 tested, 1.2% active; note: % is set by controls: 0 for no effect and ±100 for the full control effect
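Fluorescent replication assay: 50 nM final substrate added after a 15 min room-temperature compound preincubation with 10 nM enzyme. Signal taken at 0 min and again at 10 min.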
POLI inh: blocks human DNA polymerase iota activity. 390,000 tested, 1% active. AID 588590. Pol iota fluorescent replication assay, 10 min. Q9UNA4. Potency, µM (doses to about 115 µM), for inactives: at the highest dose activity, negative = inhibition, most hits filed as inhibitors
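Pol iota at 10 nM preincubated 15 min with compounds at room temperature; reaction started with fluorescent substrate, 50 nM final. Fluorescence read kinetically at 0 and 10 min; buffer-only wells as negative control.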
* = called active by the depositor; ? = inconclusive; nt = no result given; ! = a repeat was not active; [ ] = another dose, or the depositor's remark. This is a sample that favours compounds with a hit; in the whole collection about 2.4% have one here. Calls come from the whole dose curve; as a rule, active = well fitted curve in the direction sought with a large enough effect; inconclusive = small, poorly fitted or top-dose-only effect, or another doubt; inactive = no such curve, though single readings can be large; an effect the other way counts as inactive or inconclusive. Potency is the fitted concentration of half-maximal effect.

SMILES | WRN helicase inh | FEN1 inhibitor | Pol beta inh | POLK inh | POLH inh | POLI inh
CN=c1scc(-c2ccccc2F)n1/N=C/c1ccc[nH]1 | 0% | 0% | 2% | -19% | -4% | 13%
CNC(=O)Oc1ccc2c(c1)[C@@]1(C)CCN(C)C1N2C (some centres not stated) | nt | nt | nt | 2%[60.1 µM] | nt | nt
O=C1NC(=O)c2c1c(-c1ccccc1)cc1[nH]c3ccc(O)cc3c21 | nt | nt | nt | 12%[60.1 µM] | nt | nt
Fc1cccc(-c2nn[nH]n2)c1 | 12% | -4% | 5% | 3% | -7% | 15%
Cc1cc(N=Nc2ccc(C)c(N=Nc3cc(C)c(N)cc3N)c2)c(N)cc1N | -7%[11.6 µM] | 22µM* | ? | 50µM* | -9% | ?
CCOC(=O)/C(N=Nc1ccc(C(=O)O)cc1[N+](=O)[O-])=C(\C)O | 8% | 12% | -26% | -14% | -9% | ?
COc1ccc(NS(=O)(=O)c2ccc(C)c(C(=O)O)c2)cc1 | -6%[11.6 µM] | -5% | 45µM* | -10% | 79µM* | ?
O=S(=O)(c1ccccc1)N1CCN(c2nc(-c3ccc(F)cc3)nc3cc(Cl)ccc23)CC1 | nt | -5% | nt | 7% | nt | 13%
CN(C)c1ccc(C2C=Cc3ccccc32)c2ccccc12 (configuration not stated) | nt | -3% | nt | 9% | nt | 21%
C#CCOCCOCCOCCNc1nc(N2CCOCC2)nc(N2CCN(C(=O)CCCCCCCCCCNC(=O)[C@@H](CCSC)n3cc(CCO)nn3)CC2)n1 | -7% | 9% | nt | -4% | -11% | ?
COCCCN(C(=O)c1cc2c(s1)CCC2)c1c(N)n(Cc2ccccc2)c(=O)[nH]c1=O | ? | -5% | 13µM* | ? | ? | 32µM*
COc1ccc(CCSc2n[nH]c(C(C)C)n2)cc1 | nt | -7% | nt | 8% | nt | 35%
O=C1c2cccc3c2[C@@H](CCC3)CN1[C@@H]1CN2CCC1CC2 | nt | nt | nt | 1%[19.4 µM] | nt | nt
Cc1ccc2c(c1)CCC2=O | nt | ? | nt | -56% | nt | ?
COc1ccc(OC)c(N=Nc2c(O)c3ccccc3[nH]c2=O)c1 | -35%[11.6 µM] | ? | nt | -26% | 40µM* | ?
CCN1C(=O)CC(C(=O)NC)SC1=Nc1cc(Cl)c(O)c(Cl)c1 (configuration not stated) | 9% | -3% | -11% | -9% | 1% | 89µM*
Cc1ccc(-c2noc(-c3ccc(N4CCCCC4C)c([N+](=O)[O-])c3)n2)cc1 (configuration not stated) | nt | -3% | 2% | -7% | 1% | -29%
O=C(CSc1ccc2nnc(-c3cccc(F)c3)n2n1)NCc1ccco1 | -19% | -9% | 79µM* | -39% | 0% | ?
CCOc1ccc(CCNC(=O)c2cn(C)c3ccc(S(=O)(=O)N4CCCCC4)cc3c2=O)cc1OCC | nt | -8% | ? | -5% | -13% | 79µM*
CCOc1cc(CNC(=O)c2ccc(NC(=O)c3nsc4ccccc34)cc2)ccc1OC | nt | 2% | -17% | 2%[60.1 µM] | 11% | -8%
COc1ccc(Nc2cc(C)nc3ccc(OC)cc23)cc1 | -27% | ? | 22µM* | -22% | -12% | ?
CCC(=O)c1ccc(OCC(=O)N2CCCC2)c(OC)c1 | 7% | 2% | 22µM* | 5% | -11% | 5%
CCOC(=O)c1cc2c(=O)n3ccccc3nc2n(Cc2ccco2)c1=NC(=O)c1cccc(Br)c1 | nt | ? | 22µM* | 2%[60.1 µM] | 1% | 40µM*
CCN1C(=O)S/C(=C/c2c(OCc3ccc(C(=O)O)cc3)ccc3ccccc23)C1=O | -17% | -10% | 50µM* | -6% | -14% | -2%
CCOC(=O)c1cc2c(=O)n3ccccc3nc2n(Cc2ccco2)c1=NC(=O)c1ccc(Br)cc1 | nt | 35µM* | -3% | ? | -9% | 45µM*
SMILES | WRN helicase inh | FEN1 inhibitor | Pol beta inh | POLK inh | POLH inh | POLI inh
CCOC(=O)N1CCN(/[N+]([O-])=N/OCOC)CC1 | nt | 19% | nt | 8% | nt | 24%
OC[C@H]1O[C@@H](O[C@@H]2OC=C[C@H]3[C@H](O)[C@@H]4O[C@]4(CO)[C@@H]23)[C@H](O)[C@@H](O)[C@@H]1O | nt | nt | nt | 3%[60.1 µM] | nt | nt
CC[N+]1(CC(=O)c2ccc(OC)cc2)CCCCC1 | nt | -3% | nt | 1% | nt | 34%
C#CCN1C(=O)S/C(=C/C=C/c2ccc(N(C)C)cc2)C1=O | 35µM* | ? | 2% | -19% | -19% | 79µM*
Cc1ccc2nc(-c3cccc(N)c3)[nH]c2c1 | -7%[57.1 µM] | 1% | 3% | -5% | -8% | -2%
CNS(=O)(=O)c1cccc(C(=O)OCc2cc(=O)oc3c(C)c(O)ccc23)c1 | -16% | -21% | 10µM* | -14% | ? | ?
O=C1C(Cl)=C(Nc2ccc3cn[nH]c3c2)C(=O)c2ccccc21 | -35% | ? | ? | -25% | 50µM* | ?
Cc1ccc(CNC(=O)c2c[nH]c3ccc(S(=O)(=O)Nc4ccc(C(C)C)cc4)cc3c2=O)cc1 | nt | -5% | -30% | 2%[60.1 µM] | 79µM* | ?
COc1ccccc1N1CCN(C(=O)c2cc(-c3ccc(C)c(F)c3)on2)CC1 | nt | 0% | 3% | 7% | nt | ?
CC(=O)Nc1cccc(NC(=O)CSc2ccc(-c3ccccn3)nn2)c1 | 3% | -2% | 25µM* | -20% | 13% | 49%
Cc1ccc(-n2c(SCC(=O)Nc3ccc4c5c(cccc35)CC4)nc(O)c(C)c2=O)cc1 | -23% | -3% | 16% | -4% | -19% | -8%
COc1ccc(CCNC(=O)c2cc3c(=O)n4ccccc4nc3n(C3CCCCC3)c2=N)cc1 | 10% | -19% | 0% | 2% | -11% | 17%
COCCCn1c(=O)c2sccc2n2c(CCCC(=O)Nc3cccc(C(F)(F)F)c3)nnc12 | nt | -9% | 97% | 4% | -5% | 28%
C#CCOCCOCCOCCNc1nc(N2CCN(C(=O)CCCCCCCCCCNC(=O)[C@H]([C@@H](C)CC)n3cc(CCCCCN)nn3)CC2)nc(N2CCN(C(=O)CCCCCCCCCCNC(=O)[C@H](CO)n3cc(CCCCCN)nn3)CC2)n1 | 56µM* | ? | nt | -10% | -18% | ?
C#CCOCCOCCOCCNc1nc(N2CCN(C(=O)CCCCCCCCCCNC(=O)Cn3cc(C[C@@H](C)O)nn3)CC2)nc(N2CCN(C(=O)CCCCCCCCCCNC(=O)[C@H](CCCN=C(N)N)n3cc(C[C@@H](C)CC)nn3)CC2)n1 | ? | 89µM* | nt | -12% | ? | 25%
O=C(Nc1ccccc1Cc1ccccc1)c1ccccc1NS(=O)(=O)c1ccc(Cl)s1 | -20% | ? | ? | -13% | 79µM* | -14%

Screening data deposited in PubChem by National Center for Advancing Translational Sciences (NCATS).
